Results filed as inconclusive are left out. The source made the active and inactive calls. How the source made its calls: active means hit-call score of the fitted dose curve at least 0.9, where 1 is the maximum; inconclusive means response in the unintended direction; inactive means score below 0.9.
Tests used:
[1] = Tanguay_ZF_120hpf_CFIN_legacy: (Legacy) Oregon State University Tanguay Lab 120 Hour Post-fertilization zebrafish Assay for Caudal Fin Malformation (AID 2283649)
Summary of the method: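 Binary presence or absence of caudal fin malformation at 120 hpf, read by brightfield microscopy, with DMSO as baseline. Larvae came from 5D wild-type embryos exposed statically from 6 hpf at 28C after pronase dechorionation.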

[2] = Tanguay_ZF_120hpf_PIG_legacy: (Legacy) Oregon State University Tanguay Lab 120 Hour Post-fertilization zebrafish Assay for Pigmentation Malformation (AID 2283650)
Summary of the method: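 Tropical 5D wild-type zebrafish embryos, dechorionated with pronase at 4 hpf, were exposed singly from 6 hpf to 120 hpf statically at 28C in sealed, dark plates with 0.64% DMSO; pigmentation scored present/absent by brightfield microscopy, fitted against DMSO.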

[3] = Tanguay_ZF_120hpf_CIRC_legacy: (Legacy) Oregon State University Tanguay Lab 120 Hour Post-fertilization zebrafish Assay for Circulatory Malformation (AID 2283651)
Summary of the method: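 Read-out: presence or absence of circulatory malformation at 120 hpf, scored by brightfield microscopy, fitted in the gain-of-signal direction against DMSO baseline. Wild-type 5D larvae were exposed from 6 hpf after enzymatic chorion removal.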

[4] = Tanguay_ZF_120hpf_TRUN_legacy: (Legacy) Oregon State University Tanguay Lab 120 Hour Post-fertilization zebrafish Assay for Truncated Body (AID 2283655)
Summary of the method: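 Truncated body is recorded as a binary endpoint at 120 hpf by brightfield imaging of wild-type 5D larvae. Exposure runs statically from 6 hpf at 28C with 0.64% DMSO; embryos dying earlier are not scored.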

[5] = Tanguay_ZF_120hpf_NC_legacy: (Legacy) Oregon State University Tanguay Lab 120 Hour Post-fertilization zebrafish Assay for Notochord and Tail Malformation (AID 2283656)
Summary of the method: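 Dechorionated Tropical 5D wild-type zebrafish embryos, one per well from 6 hpf, statically exposed to 120 hpf at 28C in 0.64% DMSO final. Notochord distortion scored present/absent by brightfield; dead embryos excluded.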

[6] = Tanguay_ZF_120hpf_SWIM_legacy: (Legacy) Oregon State University Tanguay Lab 120 Hour Post-fertilization zebrafish Assay for Swim Bladder Malformation (AID 2283654);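 further: swim bladder malformation in each larva scored yes or no under brightfield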
Summary of the method: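 Dechorionated Tropical 5D wild-type embryos, placed singly from 6 hpf, were statically exposed at 28C to 120 hpf with 0.64% DMSO final; swim bladder malformation was scored present/absent by brightfield microscopy, gain of signal relative to DMSO controls.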

Measured: outcome

Cc1ccc2oc(CN(Cc3ccccc3)C(=O)Nc3c(F)cc(F)cc3F)c(-c3ccc(Cl)cc3)c2c1
inactive: [1] | [2] | [3] | [4] | [5]

CCCCCCCC[Si](OCC)(OCC)OCC
inactive: [1] | [2] | [6] | [4] | [5]

c1ccc(C[n+]2cccc3ccccc32)cc1
inactive: [1] | [2] | [3] | [4] | [5]

Oc1ccccc1
inactive: [2] | [6] | [4] | [5]

CCCCCCCCN(C)CCCCCCCC
inactive: [1] | [3] | [4] | [5]

CCN(Cc1cccc(S(=O)(=O)O)c1)c1ccc(C(=C2C=CC(=[N+](CC)Cc3cccc(S(=O)(=O)O)c3)C=C2)c2ccccc2S(=O)(=O)[O-])cc1
inactive: [1] | [2] | [3] | [4]

O=C(OCCCCCCOC(=O)c1ccccc1)c1ccccc1
inactive: [1] | [3] | [4] | [5]

Cc1cc2c(cc1C(F)(F)F)N(C(=O)Nc1ccc(Oc3cccnc3C)nc1)CC2
inactive: [1] | [2] | [6] | [4] | [5]

O=c1ccc2ccccc2o1
inactive: [1] | [2] | [3] | [4] | [5]

CC1=CC(=O)/C(=C(/C)O)C(=O)O1
inactive: [1] | [2] | [3] | [4] | [5]

CC/C(=C(/CC)c1ccc(O)cc1)c1ccc(O)cc1
inactive: [1] | [3] | [6]

CC[C@H](NC(=O)c1cc(F)ccc1NS(=O)(=O)c1cccc2cccnc12)c1ccccc1
inactive: [1] | [3] | [6] | [4] | [5]

From PubChem BioAssay (EPA / NIEHS)
